The list is not random: actives were taken first. Their share in the collection is about 3.4%.
MITF primary – inhibitors of human MITF. O75030. AlphaScreen MITF homodimerization, bead proximity signal. hit rate 0.91% among 650,000. inhibition, % at 2.6 µM. AID 1259374; in the data active = inhibition above about 50%
FBW7 activator – activators of human E3 ligase FBW7 | hit rate 0.13% among 650,000 | Q969H0 | AlphaScreen FBW7–phospho-cyclin E peptide binding, activator screen | normalized activity (activation), % at 26.1 µM; in the data active = normalized activity above about 1.9%;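 also: purified mutant Fbw7 with reduced substrate affinity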
Target sequence (Q969H0 whole entry, looked up): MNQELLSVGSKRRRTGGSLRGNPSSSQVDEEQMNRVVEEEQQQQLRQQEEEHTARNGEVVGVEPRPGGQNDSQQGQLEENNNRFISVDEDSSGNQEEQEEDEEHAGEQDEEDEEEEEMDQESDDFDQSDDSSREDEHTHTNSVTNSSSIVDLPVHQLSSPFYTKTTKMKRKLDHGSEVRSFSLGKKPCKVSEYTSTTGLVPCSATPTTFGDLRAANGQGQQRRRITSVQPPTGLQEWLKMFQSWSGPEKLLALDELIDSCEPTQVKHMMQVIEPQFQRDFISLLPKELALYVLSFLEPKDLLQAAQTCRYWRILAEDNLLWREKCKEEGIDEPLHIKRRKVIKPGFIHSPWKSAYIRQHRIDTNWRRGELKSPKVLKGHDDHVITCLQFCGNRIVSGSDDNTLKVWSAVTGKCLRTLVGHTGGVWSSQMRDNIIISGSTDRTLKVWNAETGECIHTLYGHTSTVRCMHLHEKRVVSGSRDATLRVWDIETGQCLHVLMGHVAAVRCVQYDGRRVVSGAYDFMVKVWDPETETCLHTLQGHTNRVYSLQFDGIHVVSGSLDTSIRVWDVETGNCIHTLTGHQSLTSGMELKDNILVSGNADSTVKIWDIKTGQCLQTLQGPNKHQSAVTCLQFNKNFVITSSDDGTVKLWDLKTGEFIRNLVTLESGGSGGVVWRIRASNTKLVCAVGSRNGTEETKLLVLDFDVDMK
TEAD-YAP inh – TEAD-YAP interaction inhibition; HEK-TIYL cells, TEAD-Gal4/YAP UAS-luciferase luminescence; inhibition, % at 9.12 µM; AID 1259422; hit rate 1.4% among 640,000; in the data active = inhibition above about 32%
GPR151 ag – activates the human receptor GPR151. PathHunter beta-arrestin GPR151 cells, luminescence. activation, % at 11.2 µM. hit rate 1% among 650,000. Q8TDV0; in the data active = activation above about 4.9%
MITF inh conf – human MITF inhibition, confirmation; shares compounds with MITF primary; hit rate 16% among 4,700; inhibition, % at 2.6 µM; AlphaScreen MITF homodimerization, biotin/His-MITF beads;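 active = inhibition above a cutoff derived from the DMSO control wells, cut at about 28% in these data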;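 also: inhibitors lower the bead chemiluminescence by keeping MITF from dimerizing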
AS interf DR – AlphaScreen optical interference, dose response counter-screen | hit rate 6% among 480 | AlphaScreen optical interference counterscreen, cell-free | IC50, µM | AID 1259373 | shares compounds with MITF primary; call rule not given here
AS interf ctr – AlphaScreen optical interference, counter-screen | AID 1259376 | inhibition, % at 2.6 µM | LysRS AlphaScreen counterscreen, signal interference, triplicate | shares compounds with MITF primary | hit rate 7.6% among 4,700;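 active = inhibition above a cutoff derived from the DMSO control wells, cut at about 30% in these data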
Of the large screens only hits and unclear results are named; the others gave an inactive call (follow-up assays come after a bar, where shown).

CCOc1ccc(C(=O)N/N=C(/C)c2cccc(N)c2)cc1	none
CC(=O)OCCSC(=C(Cl)Cl)C(=C1SCCS1)[N+](=O)[O-]	none
COc1ccccc1NC(=O)N1CCC(C(=O)Nc2cc(C)cc(C)c2)CC1	none
CCOC(=O)c1ccc(S(=O)(=O)Nc2cc(C(=O)OCC)cc(C(=O)OCC)c2)cc1	none
COc1cc(C(F)(F)F)c(C(=O)NC2(O)C(=O)c3ccccc3C2=O)cn1	none
Cc1cc(C)c(C2C(C#N)=C(N)Oc3n[nH]c(C)c32)cc1CSc1ccc(Br)cc1 (centres undefined)	MITF primary 99.2 | MITF inh conf inactive | AS interf ctr inactive
O=[N+]([O-])c1cc(CN2CCCCC2)c2cccnc2c1O	MITF primary 112.0 | MITF inh conf 105.7 | AS interf ctr 100.3
N=c1c(C(=O)NCc2ccccc2)cc2c(=O)n3ccccc3nc2n1CCc1ccccc1	none
COc1ccc2c(c1)C(C)=CC(C)(C)N2C(N)=S	MITF primary 72 | MITF inh conf 65 | AS interf ctr 54
O=[N+]([O-])c1cccc(CN2CCC(N3CCN(c4ccccc4)CC3)CC2)c1	MITF primary 74.1 | MITF inh conf inactive | AS interf ctr inactive
COc1cc(CN2CCN(Cc3ccncc3)CC2)cc(OC)c1OC	MITF primary 70 | MITF inh conf inactive | AS interf ctr inactive
CCN(CC(=O)NC1CCCCCC1)S(=O)(=O)c1ccc(F)cc1	none
CC(NCc1ccccc1)C1COc2ccccc2O1 (centres undefined)	MITF primary 58 | MITF inh conf inactive | AS interf ctr inactive
Cn1c(-c2ccc(F)cc2)cnc1NCc1ccccc1	MITF primary 59 | MITF inh conf inactive | AS interf ctr inactive
O=C1c2ccccc2C(=O)N1CCSC(=S)N1CCSCC1	none
O=C(CSc1nc2ccc(NC(=O)C3CCCCC3)cc2s1)NCCc1ccccc1	none
CCCCn1c(O)c(C2=c3ccccc3=NC2=O)c2ccccc21	none
Cc1nnc2sc(-c3ccc(NC(=O)C(C)C)cc3)nn12	none
COc1cc(/C=C2/C(=O)Nc3ccc(Cl)cc32)ccc1OCC(=O)O	none
Fc1ccccc1CN1CCN(Cc2c[nH]c3ccccc23)CC1	MITF primary 65 | MITF inh conf inactive | AS interf ctr inactive
O=C(COC(=O)c1ccc2c(c1)C(=O)N(c1cccc(Cl)c1)C2=O)c1ccc([N+](=O)[O-])cc1	none
CCOc1cc(C(=O)NNC(=O)Nc2ccc(C)cc2)cc(OCC)c1OCC	none
CCN(CC)C(=S)SCc1cn2cccc(C)c2n1	none
Cc1ccc2cc(CN(C(=O)Nc3ccccc3)C3CCCC3)c3nnnn3c2c1	MITF primary 65 | MITF inh conf inactive | AS interf ctr inactive
O=C(O)c1cccc(OCc2ccccc2)c1	none
Cc1ccc(C(C)(C)C)c(OCCN2CCN(C)CC2)c1	MITF primary 77 | MITF inh conf inactive | AS interf ctr inactive
COCCn1c(SCC(=O)Nc2ccc(C(C)=O)cc2)nnc1-c1ccco1	none
CC(C)NC(=O)c1cccc(NC(=O)Nc2ccc(-c3ncnc4[nH]cc(Cl)c34)cc2)c1	MITF primary 77.9 | MITF inh conf 88.0 | AS interf DR inactive | AS interf ctr inactive
CC1=NN(c2ccc(C(=O)O)c(N)c2)C(=O)C1	MITF primary 68 | MITF inh conf 54 | AS interf DR inactive | AS interf ctr inactive
CCOC(=O)N1CCN(C(=O)C2CCN(Cc3ccccc3OC)CC2)CC1	MITF primary 54 | MITF inh conf inactive | AS interf ctr inactive
CN1CCN(CCOc2ccccc2-c2ccccc2)CC1	MITF primary 55 | MITF inh conf inactive | AS interf ctr inactive
Cc1[nH][nH]c(=O)c1C(c1ccc(C(C)C)cc1)c1c(C)[nH][nH]c1=O	none
Cc1n[nH]c(C)c1CCC(=O)N/N=C\c1cccc(Cl)c1	none
Cc1ncc([N+](=O)[O-])n1Cc1ccc(F)cc1	none
CC1C(=O)NN=C1C(=O)N/N=C/c1cccs1 (centres undefined)	TEAD-YAP inh 31.9
NS(=O)(=O)c1ccc(N/C=C/C(=O)c2ccco2)cc1	none
C=CCN1CCc2cc(O)c(O)cc2C(c2ccccc2)C1 (centres undefined)	none
Cc1ccc(NC(=O)CN2CCC(C(=O)NCc3cccs3)CC2)cc1	MITF primary 114 | MITF inh conf inactive | AS interf ctr inactive
Cc1cc2nc(C3CCN(Cc4nnnn4Cc4cccs4)CC3)[nH]c2cc1C	MITF primary 55 | MITF inh conf inactive | AS interf ctr inactive
CCC(C)NC(=O)CC(NS(=O)(=O)c1ccc(F)cc1)C(C)C (centres undefined)	none
C=C(C)C(=O)OC[C@@H]1CN2[C@@H](CC[C@@H](C)[C@@H]2c2ccc(Br)cc2)C(=O)O1	none (no result: TEAD-YAP inh)
CCNc1nc(NC(C)CC)nc(SCC(=O)Nc2ccccc2Cl)n1 (centres undefined)	none
CC(=O)c1sc(NC(=O)c2ccc(S(=O)(=O)N3CCc4ccccc4C3)cc2)nc1C	none
COc1ccc(/C=C2\C=C(c3ccccc3)N(c3cccc4ccccc34)C2=O)cc1	TEAD-YAP inh 57
O=[N+]([O-])c1ccc(S(=O)(=O)N2CCN(Cc3ccccc3Br)CC2)cc1	MITF primary 80.0 | MITF inh conf inactive | AS interf ctr inactive
Cc1ccc(C(=O)NNC(=O)[C@H](C)Nc2ccc(C(F)(F)F)cc2[N+](=O)[O-])cc1	none
Oc1cccc(Nc2nc(N3CCOCC3)c3ccccc3n2)c1	none
COc1ccc(Nc2nc3nonc3nc2Nc2ccc(OC)cc2)cc1	none
COc1ccccc1C1NC(=S)NC(C)=C1C(=O)c1ccccc1 (centres undefined)	none
COc1cc(C(=O)Oc2ccccc2N)cc(OC)c1OC	none
COc1ccc(OC)c(CN2CCN(C(=O)c3cccc(Cl)c3)CC2)c1	MITF primary 66 | MITF inh conf inactive | AS interf ctr inactive
CC(=O)C1=C(O)C(=O)N(CCNCCO)C1c1ccc(Cl)cc1 (centres undefined)	none
O=C(C1CC1)N1CCN(c2cccc(Cl)c2)CC1	none
O=C(N/N=C/c1ccc(OC(F)(F)F)cc1)c1ccncc1	none
COc1cc(CN2CCC(C(=O)N3CCN(Cc4ccccc4)CC3)CC2)ccc1O	MITF primary 60 | MITF inh conf inactive | AS interf ctr inactive
CC1CCCCC1Nc1ncnc2sccc12 (centres undefined)	MITF primary 64 | MITF inh conf inactive | AS interf ctr inactive
CC(C)C(NC(=O)CN(c1cccc(C(F)(F)F)c1)S(C)(=O)=O)C(C)C	none
CC(C)(C)C(=O)COC(=O)c1cccc(N2C(=O)c3ccccc3C2=O)c1	MITF primary 53 | MITF inh conf inactive | AS interf ctr inactive
CC#CC(=O)N1CCC(Cc2ccc(OC)cc2)(C(=O)OCC)CC1	MITF primary 95 | MITF inh conf inactive | AS interf ctr inactive
CN1CCN(CCOCCOc2cccc(Br)c2)CC1	MITF primary 71.9 | MITF inh conf inactive | AS interf ctr inactive
Cc1ccccc1CN1CCN(S(=O)(=O)c2ccc([N+](=O)[O-])cc2)CC1	MITF primary 71 | MITF inh conf inactive | AS interf ctr inactive
COc1ccc(CCNc2nc(-c3cccc(N)c3)nc3c2ncn3CCN2CCCC2=O)cc1	none
N/C(=N\N=C(/N)c1ccccn1)c1ccccn1	MITF primary 107, TEAD-YAP inh 61 | MITF inh conf 100 | AS interf ctr 100

Bioassay records (PubChem BioAssay)
